# Test results reported in PubChem BioAssay (NCATS).
# “And” between values parts separate entries of the source, which are not always exact repeats. Equal values may be shown once. Inconclusive results are not listed. The source made the active and inactive calls. Unless noted, the call rests on the fitted dose curve; in most records, active means well fitted curve in the direction sought with a large enough effect; inconclusive means small, poorly fitted or top-dose-only effect, or another doubt; inactive means no such curve, though single readings can be large; an effect the other way counts as inactive or inconclusive.
# Assays:
# [1] = Cell Proliferation Assay against the TMD8 Cell Line (AID 651645); conditions: TMD8 DLBCL cell line proliferation/viability; at 46.1 µM (top of the series) unless noted;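 further: cells exposed to compound for 48 h before reading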
# Summary of the method: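 TMD8 cells, 500/well in RPMI with 5% FBS, dosed immediately and grown 48 h at 37 C, 5% CO2. CellTiter-Glo luminescence normalised to DMSO 100% and 9.2 uM bortezomib (final) 0%.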
# [2] = Cell Proliferation Assay against the HBL1 Cell Line (AID 651646); conditions: HBL1 DLBCL cells; at 46.1 µM (top of the series) unless noted;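 further: cells exposed to compound for 48 h before reading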
# Summary of the method: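 HBL1, 500 cells/well, RPMI no phenol red + 5% FBS; cpd pinned, 48 h 37C/5% CO2; CellTiter-Glo, 15 min RT, luminescence. % activity: DMSO = 100%, bortezomib 9.2 uM final = 0%.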
# [3] = Cell Proliferation Assay against the TMD8 Cell Line (Caspase readout at 16 hrs) (AID 651712); further: potency means the concentration at half of the fitted maximal effect
# Summary of the method: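 Caspase-Glo luminescence after 16 h compound exposure of TMD8 cells, 37 °C, 5% CO2. Medium: RPMI without phenol red, 5% FBS. Normalisation: DMSO = 0%, bortezomib 9.2 uM final = 100%.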
# [4] = Cell Proliferation Assay against the TMD8 Cell Line (Caspase readout at 8 hrs) (AID 651713); further: potency means the concentration at half of the fitted maximal effect
# Summary of the method: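 Luminescent caspase 3/7 assay; TMD8 cells, 8 h treatment at 37C, 5% CO2. Normalisation: DMSO 0%, 9.2 uM bortezomib 100%.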
# [5] = qHTS assay for small molecule agonists of the antioxidant response element (ARE) signaling pathway (AID 651741; active means well fitted activation curve with a large enough effect in the signal ratio; the % refers to the signal ratio; further: % of control where 0% means no effect)
# Summary of the method: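 HepG2 ARE-bla reporter cells, 2,000/well; 5 h settle at 37 C/5% CO2; compound pin transfer (23 nL, DMSO); 16 h at 37 C; LiveBLAzer B/G FRET substrate, 2 h RT; fluorescence intensity read.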
# [6] = qHTS assay for small molecule activators of the p53 signaling pathway (AID 651743; active means well fitted activation curve with a large enough effect in the signal ratio, not every such curve was filed as active; the % refers to the signal ratio; further: % of control where 0% means no effect); conditions: HCT-116 p53RE-bla, beta-lactamase FRET ratio, 16 h; stronger effect = higher value
# Summary of the method: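 Reporter: beta-lactamase driven by p53 response elements, stably integrated in HCT-116 cells. Cells seeded at 4,000/well, 5 h preincubation, compound (DMSO) 16 h at 37 C; B/G FRET substrate 2 h RT; fluorescence intensity read.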
# [7] = qHTS assay for small molecule activators of the nuclear factor-kappa B (NF-kB) signaling pathway (AID 651749; active means well fitted activation curve with a large enough effect in the signal ratio; the % refers to the signal ratio; further: % of control where 0% means no effect); conditions: NF-kB-bla ME-180 cells, beta-lactamase FRET ratio, 16 h; stronger effect = higher value
# Summary of the method: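 NF-kB-bla ME-180 cells, 2,000/well; 23 nL compound or DMSO pinned; 16 hr, 37C/5% CO2; beta-lactamase FRET read-out.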
# [8] = biological target: Tumor necrosis factor (Homo sapiens) (UniProt P01375); assay: qHTS assay to identify small molecules that stimulate Tumor Necrosis Factor-alpha (TNF-alpha) secretion (AID 651757; active means well fitted curve in the direction sought with a large enough effect in the signal ratio; the % refers to the signal ratio; further: 0% is about no effect)
# Summary of the method: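 Using 3000 THP-1 cells per well, compounds and controls were applied for 17 hrs at 37 C. Detection followed with two labeled anti-TNF-alpha antibodies (cryptate donor, XL665 acceptor) for 3 hr at room temperature, measured by TR-FRET.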
# Sequence of Tumor necrosis factor (Homo sapiens) (P01375 whole entry, looked up): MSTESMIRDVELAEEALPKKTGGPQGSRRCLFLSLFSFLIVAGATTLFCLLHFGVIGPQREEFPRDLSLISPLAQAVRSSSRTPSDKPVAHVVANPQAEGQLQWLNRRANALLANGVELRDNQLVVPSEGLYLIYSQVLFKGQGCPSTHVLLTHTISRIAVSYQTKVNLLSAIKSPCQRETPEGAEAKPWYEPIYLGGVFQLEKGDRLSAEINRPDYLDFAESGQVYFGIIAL
structure (smiles),measurement,setting,value
Cc1nc(N)sc1-c1ccnc(Nc2ccc(N3CCOCC3)cc2)n1,viability (% of control),[1],4.33%
same,"viability, percent of control",[2],24.4%
COc1cc2ncnc(-n3nc(-c4ccccn4)nc3N)c2cc1OC,viability (% of control),[1],1.94%
same,"viability, percent of control",[2],17.1%
same,Potency,[3],16.6 µM (active)
same,Potency,[4],20.9 µM (active)
CO[C@H]1C[C@@H]2CC[C@@H](C)[C@@](O)(O2)C(=O)C(=O)N2CCCC[C@@H]2C(=O)O[C@H]([C@H](C)C[C@@H]2CC[C@H](OCCO)[C@H](OC)C2)CC(=O)[C@H](C)C=C(C)[C@@H](O)[C@@H](OC)C(=O)[C@H](C)C[C@H](C)C=CC=CC=C1C,viability (% of control),[1],-0.307%
same,"viability, percent of control",[2],9.54%
same,Potency,[3],inactive
O=c1cc(CN2CCOCC2)occ1OCCCCCSc1ccnc2cc(C(F)(F)F)ccc12,viability (% of control),[1],6.87%
same,"viability, percent of control",[2],20.4%
CN(C)Cc1ccc(-c2nc3cccc4c3n2CCNC4=O)cc1,viability (% of control),[1],17%
same,"viability, percent of control",[2],60.9%
COc1ncc(-c2ccc3nccc(-c4ccnnc4)c3c2)cc1NS(=O)(=O)c1ccc(F)cc1F,viability (% of control),[1],1.53%
same,"viability, percent of control",[2],4.41%
same,Potency,[3],inactive
O=C(CCCCCCC(=O)Nc1ccccc1)NO,viability (% of control),[1],2.92% [at 92.2 µM]
same,"viability, percent of control",[2],3.42% [at 92.2 µM]
same,Potency,[3],0.429 µM (active)
same,Potency,[4],inactive
CC(=O)N(C)C1(c2ccccc2)CCN(CCC[C@]2(c3ccc(Cl)c(Cl)c3)CCCN(C(=O)c3ccccc3)C2)CC1,viability (% of control),[1],1.74%
same,"viability, percent of control",[2],1.69%
same,Potency,[3],11.8 µM (active)
CO[C@H]1C=CC=C(C)C(=O)NC2=CC(=O)C(NCCN(C)C)=C(C[C@@H](C)C[C@H](OC)[C@@H](O)[C@@H](C)C=C(C)[C@@H]1OC(N)=O)C2=O,viability (% of control),[1],3.74%
same,"viability, percent of control",[2],4.29%
CC(C)[C@H](CO)Nc1nc(Nc2ccc(C(=O)O)c(Cl)c2)c2ncn(C(C)C)c2n1,viability (% of control),[1],83.7%
same,"viability, percent of control",[2],129%
same,Potency,[3],inactive
same,Potency,[4],inactive
CN1CCN(CCOc2cc(OC3CCOCC3)c3c(Nc4c(Cl)ccc5c4OCO5)ncnc3c2)CC1,viability (% of control),[1],17.4%
same,"viability, percent of control",[2],19.4%
COc1ccc(C2CC(c3ccccc3)=NN2c2ccc(S(N)(=O)=O)cc2)cc1 (centres undefined),viability (% of control),[1],13.6%
same,"viability, percent of control",[2],5.45%
CCOc1ccc(Nc2nc(-c3c(C)nc4ccccn34)cs2)cc1,viability (% of control),[1],5.58%
same,"viability, percent of control",[2],14.7%
same,Potency,[3],0.105 µM (active)
N#Cc1ccc(NC(=O)Nc2ccccc2Br)c2n[nH]nc12,viability (% of control),[1],12.8%
same,"viability, percent of control",[2],69.7%
same,Potency,[3],inactive
same,Potency,[4],inactive
c1ccc2c(-c3cnn4cc(-c5ccc(N6CCNCC6)cc5)cnc34)ccnc2c1,viability (% of control),[1],0.905%
same,"viability, percent of control",[2],3.84%
CC(=O)Nc1ccc([C@H](C)C(=O)Nc2ncc(C(C)C)s2)cc1,viability (% of control),[1],-0.0002%
same,"viability, percent of control",[2],33.5%
COc1cc2ncnc(Nc3ccc(F)c(Cl)c3)c2cc1OCCCN1CCOCC1,viability (% of control),[1],50.3%
same,"viability, percent of control",[2],40.3%
NC(CO)(CO)CCc1ccc(Sc2cccc(OCc3ccccc3)c2)cc1Cl,viability (% of control),[1],0.474%
same,"viability, percent of control",[2],1.28%
same,Potency,[3],inactive
O=C1C(Cl)=C(NCCN2CCOCC2)C(=O)c2ncccc21,viability (% of control),[1],3.41%
same,"viability, percent of control",[2],2.09%
same,Potency,[3],inactive
same,Potency,[4],inactive
CC(C)(C)COc1ccc(-n2cc(C(=O)O)cn2)cc1C#N,viability (% of control),[1],88.1%
same,"viability, percent of control",[2],90.4%
same,Potency,[3],inactive
same,Potency,[4],inactive
COc1cc(Nc2ncc(F)c(Nc3ccc4c(n3)NC(=O)C(C)(C)O4)n2)cc(OC)c1OC,viability (% of control),[1],17.5%
same,"viability, percent of control",[2],56.6%
same,Potency,[3],inactive
same,Potency,[4],inactive
CC(C)(C)C(=O)Oc1ccc2c(c1)nc(NC(=O)c1cccc([N+](=O)[O-])c1)n2CCCO,viability (% of control),[1],0.179%
same,"viability, percent of control",[2],16.8%
same,Potency,[3],inactive
same,Potency,[4],inactive
O=C(Nc1ccccc1-c1cn2c(CN3CCNCC3)csc2n1)c1cnc2ccccc2n1,viability (% of control),[1],2.49%
same,"viability, percent of control",[2],2.43%
same,Potency,[3],inactive
CCOC(CN1C(=O)[C@](CC(=O)Nc2ccc(C)cc2)(NC(=O)Nc2ccc(C)cc2)c2ccccc21)OCC,viability (% of control),[1],16.8%
same,"viability, percent of control",[2],4.35%
Clc1ccc(-c2nc3sccn3c2C=NOCc2ccc(Cl)c(Cl)c2)cc1,viability (% of control),[1],74.9%
same,"viability, percent of control",[2],4.32%
same,Potency,[3],inactive
same,Potency,[4],inactive
CO[C@@H](C(=O)N1Cc2[nH]nc(NC(=O)c3ccc(N4CCN(C)CC4)cc3)c2C1)c1ccccc1,viability (% of control),[1],3.09%
CN(C)C1CCN(C(=O)c2ccc(NC(=O)Nc3nc(N4CCOCC4)nc(N4CCOCC4)n3)cc2)CC1,viability (% of control),[1],2.35%
same,"viability, percent of control",[2],26.9%
same,Potency,[3],6.62 µM (active)
Cc1ccc(F)c(NC(=O)Nc2ccc(-c3cccc4[nH]nc(N)c34)cc2)c1,viability (% of control),[1],4.9%
same,"viability, percent of control",[2],8.04%
same,Potency,[3],inactive
same,Potency,[4],inactive
CC(C)(C)c1cc(C(=O)O)c(NC(=O)Nc2ccc3[nH]ncc3c2)s1,viability (% of control),[1],99.7%
same,"viability, percent of control",[2],100%
same,Potency,[3],inactive
same,Potency,[4],inactive
COc1cccc2c1CCCC2CCCN1CCN(C2CCCCC2)CC1 (centres undefined),viability (% of control),[1],1.09%
same,"viability, percent of control",[2],28.8%
same,Potency,[3],23.5 µM (active)
same,Potency,[4],29.6 µM (active)
CCCNC(=O)NS(=O)(=O)c1ccc(Cl)cc1,Potency,[5],inactive
same,activation,[6],-1.07% (inactive) and -0.555% (inactive)
same,activation,[7],-1.46% (inactive) and -0.938% (inactive)
same,outcome,[8],inactive
